{
  "source": "ChEMBL document CHEMBL1157539",
  "about": "“Thousands of chemical starting points for antimalarial lead identification” (Nature, 2010)",
  "assay_type_in_all_cases": "functional",
  "key": {"Plasmodium falciparum [1]": {"system": "Plasmodium falciparum", "experiment": "GSK_TCMDC: Inhibition of Plasmodium falciparum 3D7 in whole red blood cells, using parasite LDH activity as an index of growth. Test compounds present at 2uM"}, "Plasmodium falciparum [2]": {"system": "Plasmodium falciparum", "experiment": "GSK_TCMDC: Inhibition of Plasmodium falciparum Dd2 in whole red blood cells, using parasite LDH activity as an index of growth. Test compounds present at 2uM"}, "HepG2": {"system": "HepG2", "experiment": "GSK_TCMDC: Percent inhibition of human HepG2 cell line. Test compounds present at 10uM."}},
  "data": [
    {"smiles": "Cc1c(OC(C)C)nc2ccccc2c1C(=O)N[C@H](c1cccc(F)c1)C1CC1", "values": [
      {"measurement": "Inhibition", "setting": "Plasmodium falciparum [1]", "value": 83, "unit": "%"},
      {"measurement": "Inhibition", "setting": "Plasmodium falciparum [2]", "value": 34, "unit": "%"},
      {"measurement": "Inhibition", "setting": "HepG2", "value": 6, "unit": "%"}
    ]},
    {"smiles": "CC(CNC(=O)[C@H]1CNCCN1C(=O)CCCc1ccccc1)c1ccccc1.O=C(O)C(F)(F)F", "note": "(stereo partly drawn)", "values": [
      {"measurement": "Inhibition", "setting": "Plasmodium falciparum [1]", "value": 94, "unit": "%"},
      {"measurement": "Inhibition", "setting": "Plasmodium falciparum [2]", "value": 1, "unit": "%"},
      {"measurement": "Inhibition", "setting": "HepG2", "value": 12, "unit": "%"}
    ]},
    {"smiles": "Cc1c(NC(=O)COc2ccc(Cl)cc2C(=O)c2cc(F)cc(C(F)(F)F)c2)ccc2ncsc12", "values": [
      {"measurement": "Inhibition", "setting": "Plasmodium falciparum [1]", "value": 86, "unit": "%"},
      {"measurement": "Inhibition", "setting": "Plasmodium falciparum [2]", "value": 18, "unit": "%"},
      {"measurement": "Inhibition", "setting": "HepG2", "value": 0, "unit": "%"}
    ]},
    {"smiles": "Cc1ccc(CON2C(N)=NC(N)=NC2(C)C)c(Cl)c1.Cc1ccc(CON2C(N)=NC(N)=NC2(C)C)cc1Cl", "values": [
      {"measurement": "Inhibition", "setting": "Plasmodium falciparum [1]", "value": 91, "unit": "%"},
      {"measurement": "Inhibition", "setting": "Plasmodium falciparum [2]", "value": 96, "unit": "%"},
      {"measurement": "Inhibition", "setting": "HepG2", "value": 67, "unit": "%"}
    ]},
    {"smiles": "O=C(/C=C/c1ccc(Cl)c(Cl)c1)NCCCCCN1CCC(NC(=O)c2ccc3ccccc3c2)CC1", "values": [
      {"measurement": "Inhibition", "setting": "Plasmodium falciparum [1]", "value": 87, "unit": "%"},
      {"measurement": "Inhibition", "setting": "Plasmodium falciparum [2]", "value": 20, "unit": "%"},
      {"measurement": "Inhibition", "setting": "HepG2", "value": 8, "unit": "%"}
    ]},
    {"smiles": "COc1c(C2CCN(CCCCNC(=O)c3ccc(-c4ccc(C#N)cc4)nc3)CC2)ccc2c1CCCC2", "values": [
      {"measurement": "Inhibition", "setting": "Plasmodium falciparum [1]", "value": 95, "unit": "%"},
      {"measurement": "Inhibition", "setting": "Plasmodium falciparum [2]", "value": 67, "unit": "%"},
      {"measurement": "Inhibition", "setting": "HepG2", "value": 54, "unit": "%"}
    ]},
    {"smiles": "O=C(Cc1ccc(NC(=O)c2ccc(O)c(-c3cccc([N+](=O)[O-])c3)c2)cc1)NCCN1CCCCC1", "values": [
      {"measurement": "Inhibition", "setting": "Plasmodium falciparum [1]", "value": 89, "unit": "%"},
      {"measurement": "Inhibition", "setting": "Plasmodium falciparum [2]", "value": 3, "unit": "%"},
      {"measurement": "Inhibition", "setting": "HepG2", "value": 4, "unit": "%"}
    ]},
    {"smiles": "CCN(CC)/C(=N/C(=N)Nc1ccc(Cl)c(Cl)c1)NCCCCCCN/C(=N\\C(=N)Nc1ccc(Cl)c(Cl)c1)N(CC)CC", "values": [
      {"measurement": "Inhibition", "setting": "Plasmodium falciparum [1]", "value": 94, "unit": "%"},
      {"measurement": "Inhibition", "setting": "Plasmodium falciparum [2]", "value": 90, "unit": "%"},
      {"measurement": "Inhibition", "setting": "HepG2", "value": 1, "unit": "%"}
    ]},
    {"smiles": "O=C(Nc1cccc(-c2cccc(-c3nc4cc(C(F)(F)F)ccc4[nH]3)c2)c1)c1cccnc1", "values": [
      {"measurement": "Inhibition", "setting": "Plasmodium falciparum [1]", "value": 100, "unit": "%"},
      {"measurement": "Inhibition", "setting": "Plasmodium falciparum [2]", "value": 70, "unit": "%"},
      {"measurement": "Inhibition", "setting": "HepG2", "value": 57, "unit": "%"}
    ]},
    {"smiles": "CN(C)c1ccc(-c2csc(C(=O)NCC3CCN(Cc4cccc(C(F)(F)F)c4)C3)c2)cc1.O=C(O)C(F)(F)F", "note": "(stereo not drawn)", "values": [
      {"measurement": "Inhibition", "setting": "Plasmodium falciparum [1]", "value": 97, "unit": "%"},
      {"measurement": "Inhibition", "setting": "Plasmodium falciparum [2]", "value": 58, "unit": "%"},
      {"measurement": "Inhibition", "setting": "HepG2", "value": 15, "unit": "%"}
    ]},
    {"smiles": "COC(=O)Cc1ccc(N)c2ccccc12.Cl", "values": [
      {"measurement": "Inhibition", "setting": "Plasmodium falciparum [1]", "value": 98, "unit": "%"},
      {"measurement": "Inhibition", "setting": "Plasmodium falciparum [2]", "value": 0, "unit": "%"},
      {"measurement": "Inhibition", "setting": "HepG2", "value": 2, "unit": "%"}
    ]},
    {"smiles": "COc1cc(Cc2cnc(N)nc2N)cc(OCCCCC2SC(=O)NC2=O)c1OC", "note": "(stereo not drawn)", "values": [
      {"measurement": "Inhibition", "setting": "Plasmodium falciparum [1]", "value": 94, "unit": "%"},
      {"measurement": "Inhibition", "setting": "Plasmodium falciparum [2]", "value": 0, "unit": "%"},
      {"measurement": "Inhibition", "setting": "HepG2", "value": 0, "unit": "%"}
    ]},
    {"smiles": "CN(C)c1ccc(CN2CCCCC(NC(=O)c3cc(-c4ccccc4Cl)cs3)C2)cc1.O=C(O)C(F)(F)F", "note": "(stereo not drawn)", "values": [
      {"measurement": "Inhibition", "setting": "Plasmodium falciparum [1]", "value": 91, "unit": "%"},
      {"measurement": "Inhibition", "setting": "Plasmodium falciparum [2]", "value": 14, "unit": "%"},
      {"measurement": "Inhibition", "setting": "HepG2", "value": 10, "unit": "%"}
    ]},
    {"smiles": "Cc1onc(-c2ccccc2)c1-c1nc(NCCC(c2ccccc2)c2ccccc2)no1", "values": [
      {"measurement": "Inhibition", "setting": "Plasmodium falciparum [1]", "value": 100, "unit": "%"},
      {"measurement": "Inhibition", "setting": "Plasmodium falciparum [2]", "value": 78, "unit": "%"},
      {"measurement": "Inhibition", "setting": "HepG2", "value": 0, "unit": "%"}
    ]},
    {"smiles": "Cc1cccc2nc(-c3cccc(-c4ccc(NC(=O)C(C)C(=O)NC(C)C)cc4)c3)[nH]c12", "note": "(stereo not drawn)", "values": [
      {"measurement": "Inhibition", "setting": "Plasmodium falciparum [1]", "value": 85, "unit": "%"},
      {"measurement": "Inhibition", "setting": "Plasmodium falciparum [2]", "value": 26, "unit": "%"},
      {"measurement": "Inhibition", "setting": "HepG2", "value": 13, "unit": "%"}
    ]},
    {"smiles": "CC(=O)Nc1ccc(C(=O)Nc2cccc(-c3ccc(-c4nc5cc(F)ccc5[nH]4)s3)c2)cn1", "values": [
      {"measurement": "Inhibition", "setting": "Plasmodium falciparum [1]", "value": 100, "unit": "%"},
      {"measurement": "Inhibition", "setting": "Plasmodium falciparum [2]", "value": 97, "unit": "%"},
      {"measurement": "Inhibition", "setting": "HepG2", "value": 33, "unit": "%"}
    ]},
    {"smiles": "Cc1cc(O)c(C(C)C)cc1C1(c2cc(C(C)C)c(O)cc2C)OC(=O)c2ccccc21", "values": [
      {"measurement": "Inhibition", "setting": "Plasmodium falciparum [1]", "value": 95, "unit": "%"},
      {"measurement": "Inhibition", "setting": "Plasmodium falciparum [2]", "value": 18, "unit": "%"},
      {"measurement": "Inhibition", "setting": "HepG2", "value": 8, "unit": "%"}
    ]},
    {"smiles": "NC(=O)c1ccc(NCC(=O)Nc2cccc(-c3cccc(-c4nc5cc(F)ccc5[nH]4)c3)c2)cc1", "values": [
      {"measurement": "Inhibition", "setting": "Plasmodium falciparum [1]", "value": 97, "unit": "%"},
      {"measurement": "Inhibition", "setting": "Plasmodium falciparum [2]", "value": 32, "unit": "%"},
      {"measurement": "Inhibition", "setting": "HepG2", "value": 15, "unit": "%"}
    ]},
    {"smiles": "COc1ccccc1-c1cc(C(=O)N2CCN(S(=O)(=O)c3ccc(C)cc3)CC2)[nH]n1", "values": [
      {"measurement": "Inhibition", "setting": "Plasmodium falciparum [1]", "value": 88, "unit": "%"},
      {"measurement": "Inhibition", "setting": "Plasmodium falciparum [2]", "value": 88, "unit": "%"},
      {"measurement": "Inhibition", "setting": "HepG2", "value": 0, "unit": "%"}
    ]},
    {"smiles": "CC(C)(C)c1ccc(CNC(=O)c2cc(CNC3CCNCC3)ccc2O)cc1", "values": [
      {"measurement": "Inhibition", "setting": "Plasmodium falciparum [1]", "value": 96, "unit": "%"},
      {"measurement": "Inhibition", "setting": "Plasmodium falciparum [2]", "value": 8, "unit": "%"},
      {"measurement": "Inhibition", "setting": "HepG2", "value": 6, "unit": "%"}
    ]},
    {"smiles": "CCOCCCn1c(=N)c(C(=O)NC(C)c2ccccc2)cc2c(=O)n3cccc(C)c3nc21", "note": "(stereo not drawn)", "values": [
      {"measurement": "Inhibition", "setting": "Plasmodium falciparum [1]", "value": 95, "unit": "%"},
      {"measurement": "Inhibition", "setting": "Plasmodium falciparum [2]", "value": 31, "unit": "%"},
      {"measurement": "Inhibition", "setting": "HepG2", "value": 24, "unit": "%"}
    ]},
    {"smiles": "Cl.FC(F)(F)c1ccccc1OCc1cc(-c2ccncc2)c(COc2ccccc2C(F)(F)F)cc1C1=CCNCC1", "values": [
      {"measurement": "Inhibition", "setting": "Plasmodium falciparum [1]", "value": 98, "unit": "%"},
      {"measurement": "Inhibition", "setting": "Plasmodium falciparum [2]", "value": 81, "unit": "%"},
      {"measurement": "Inhibition", "setting": "HepG2", "value": 31, "unit": "%"}
    ]},
    {"smiles": "O=C(NCCc1cccc(Cl)c1Cl)c1ccc(N2CCN(c3ccncc3)CC2)nc1.O=C(O)C(F)(F)F", "values": [
      {"measurement": "Inhibition", "setting": "Plasmodium falciparum [1]", "value": 100, "unit": "%"},
      {"measurement": "Inhibition", "setting": "Plasmodium falciparum [2]", "value": 79, "unit": "%"},
      {"measurement": "Inhibition", "setting": "HepG2", "value": 38, "unit": "%"}
    ]},
    {"smiles": "CCN1CCN(c2cc(C)c3cc(NC(=O)c4ccc(Br)o4)ccc3n2)CC1", "values": [
      {"measurement": "Inhibition", "setting": "Plasmodium falciparum [1]", "value": 98, "unit": "%"},
      {"measurement": "Inhibition", "setting": "Plasmodium falciparum [2]", "value": 13, "unit": "%"},
      {"measurement": "Inhibition", "setting": "HepG2", "value": 0, "unit": "%"}
    ]},
    {"smiles": "CCCC[C@@H](C(=O)NCCc1ccc(Cl)cc1)N1C(=O)CCC1C(=O)Nc1ccc(Cl)c(Cl)c1", "note": "(stereo partly drawn)", "values": [
      {"measurement": "Inhibition", "setting": "Plasmodium falciparum [1]", "value": 95, "unit": "%"},
      {"measurement": "Inhibition", "setting": "Plasmodium falciparum [2]", "value": 2, "unit": "%"},
      {"measurement": "Inhibition", "setting": "HepG2", "value": 4, "unit": "%"}
    ]},
    {"smiles": "FC(F)(F)c1ccc2[nH]c(-c3ccc(-c4ccc(CNCc5cnn(-c6ccccc6)n5)cc4)s3)nc2c1.O=C(O)C(F)(F)F", "values": [
      {"measurement": "Inhibition", "setting": "Plasmodium falciparum [1]", "value": 100, "unit": "%"},
      {"measurement": "Inhibition", "setting": "Plasmodium falciparum [2]", "value": 89, "unit": "%"},
      {"measurement": "Inhibition", "setting": "HepG2", "value": 27, "unit": "%"}
    ]}
  ]
}
